Screening data as filed in PubChem.
L3MBTL1 block: inhibitors of human L3MBTL1; Q9Y468; AlphaScreen L3MBTL1–H3K9me1 peptide binding; Potency, µM (doses to about 57.1 µM), actives largely listed as inhibitors; actives 0.66% (n = 230,000); AID 485360; also: nearly all actives have a fitted effect of over 60% in size
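AlphaScreen assay: L3MBTL1 (50 nM final) was preincubated 30 min at room temperature with biotinylated H3(1-15)K9me1 peptide (75 nM final), then 30 min with library compounds; streptavidin donor and nickel chelate acceptor beads (10 ug/mL final) added, 30 min dark.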
G9a block: blocks human histone lysine methyltransferase G9a | actives 8.8% (n = 350,000) | Q96KQ7 | AID 504332 | Potency, µM (titrated, usually from 102 µM), usual class: inhibitors | G9a H3K9 monomethylation, AlphaScreen, 2 h; also: nearly all actives have a fitted effect of over 75% in size
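Compounds were preincubated with 20 nM G9a for 15 min, after which biotinylated H3K9 peptide (500 nM) and SAM (20 uM) started a 2 h room-temperature reaction. Monomethylated product was quantified by antibody-based AlphaScreen chemiluminescence.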
BAZ2B block: BAZ2B (human) inhibition | AlphaScreen BAZ2B-H3K14Ac peptide displacement | Q9UIF8 | actives 4.4% (n = 360,000) | Potency, µM (highest dose often 114 µM), most hits filed as inhibitors; also: nearly all actives have a fitted effect of over 60% in size
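Inhibition is scored as reduced AlphaScreen emission. The BAZ2B/b-H3(5-23)K14Ac complex (50 nM each) in PBS pH 7.4, 0.01% Tween-20 meets compound (up to 110 uM) for 30 min at RT before bead addition.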
JMJD2A Tudor inh: inhibitors of human JMJD2A Tudor domain; O75164; AlphaScreen JMJD2A-Tudor / H3K4me3 peptide binding; actives 4.4% (n = 390,000); AID 504339; Potency, µM (series often up to 114 µM), usual class: inhibitors; also: nearly all actives have a fitted effect of over 50% in size
HP1b binding inh: blocks HP1-beta chromodomain binding to methylated histone tails | AlphaScreen HP1-beta / biotin-H3K9me3 peptide binding | Potency, µM (doses to about 114 µM), actives largely listed as inhibitors | actives 0.56% (n = 390,000) | AID 540317; also: nearly all actives have a fitted effect of over 70% in size
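Compound inhibition of the preformed complex between 50 nM HP1-beta and 50 nM biotinylated H3K9me3 peptide was read by AlphaScreen. Buffer was PBS pH 7.4 with 0.01% Tween-20. Incubations ran 30 min at room temperature, with 10 ug/mL donor/acceptor beads.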
GLS inhibitor: glutaminase GLS (human) inhibition | GLS enzymatic activity, qHTS titration | actives 0.21% (n = 410,000) | O94925 | Potency, µM (top dose mostly 45.5 µM), usual class: inhibitors
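Assay buffer: 45 mM KH2PO4 pH 8.2, 0.02% Tween-20. hKGA acts on L-glutamine (1 mM solution added); product glutamate is reported by an oxidase/peroxidase Amplex Red coupling, with fluorescence taken at baseline and 30 min.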
Hits are given with their value; i = inactive; ? = inconclusive; nt = no result given; [ ] = another dose, or the depositor's remark. Compounds with a hit are over-represented: about 10% of the library has one in this group of screens. Calls follow the shape of the dose curve; as a rule, active = well fitted curve in the direction sought with a large enough effect; inconclusive = small, poorly fitted or top-dose-only effect, or another doubt; inactive = no such curve, though single readings can be large; an effect the other way counts as inactive or inconclusive.

SMILES | L3MBTL1 block | G9a block | BAZ2B block | JMJD2A Tudor inh | HP1b binding inh | GLS inhibitor
CCCn1c(SCc2nc3ccccc3s2)n[nH]c1=O | i | 56µM | i | ? | i | i
COc1ccc(-c2nc(SCC(=O)NCCc3ccccc3)n[nH]2)cc1 | nt | i | i | i | i | i
O=C(NNC(=S)Nc1ccccc1)NNC(=S)Nc1ccccc1 | i | 14µM | i | i | i | i
O=C(CSc1nc2ccc(NC(=O)C3CCCCC3)cc2s1)NCC1CCCO1 (stereo unspecified) | i | 45µM | i | i | i | i
COC(=O)CSc1nnc(CNS(=O)(=O)c2ccc(C)cc2)n1C | i | i | i | i | i | i
CCOc1ccccc1-c1ccc(C(=O)O)o1 | nt | i | nt | nt | nt | nt
Fc1ccccc1N1CCN(CC2CCCCC2)CC1 | i[2.29 µM] | i[0.501 µM] | 79.4µM | 20µM | ? | i
COc1ccc(OCC(=O)Nc2c(C(=O)N(CCN(C)C)Cc3ccco3)oc3ccccc23)cc1 | nt | i | 71µM | ? | ? | i
C=CCn1c(NC(=O)CC)c(C(=O)OCC)sc1=S | nt | 45µM | ? | i | i | i
COc1ccc(OCCCC(=O)N2CCCc3ccccc32)cc1 | nt | i[12.7 µM] | i | i | i | i
Cc1ccc(O)c(NC(=O)c2noc3c2CCCC3)c1 | nt | i | i | i | i | i
CCN1CCN(c2ncc3c(n2)CCN(Cc2cc(F)cc(F)c2)C3)CC1 | nt | ? | 50µM | 79µM | i | i
O=C(NCc1ccccn1)c1nn(-c2ccccc2Cl)nc1CO | nt | i | i | i | i | i
COc1cccc(CNC(=O)CSc2nnc(C)c3c(C)n(-c4ccccc4)nc23)c1OC | nt | i | i | i | i | i
CC1(C)OC(=O)C(=NNc2ccccc2[N+](=O)[O-])C(=O)O1 | i | ? | ? | i | i | i
Cc1ccc(C)c(C(C)NC(=O)c2ccc(Br)o2)c1 (stereo unspecified) | i | 50µM | i | i | i | i
CCN1C(=O)[C@@H]2Cc3c([nH]c4ccccc34)C(c3ccc(OC)cc3)N2C1=S (stereo partly specified) | nt | 35.5µM | i | ? | i | i
Cc1ccc(S(=O)(=O)/N=C(\Sc2ccccc2)c2ccccc2)cc1 | i | i[12.7 µM] | i | i | i | i
O=C(O)c1cccc(Cn2c(Cl)c(/C=N/NC(=O)c3ccccc3Cl)sc2=O)c1 | i | i | i | i | i | i
Oc1ccccc1/C=N/Nc1cc(N2CCCC2)nc(N2CCCC2)n1 | ? | ? | 25µM | 28µM | ? | i
COCCN1C(=O)C(=O)/C(=C(/O)c2ccc(S(=O)(=O)N3CCOCC3)cc2)C1c1ccc(O)cc1 (stereo unspecified) | i | 71µM | ? | i | i | i
O=C(O)CCn1cc(/C=C2\NC(=S)N(c3ccccc3)C2=O)c(-c2ccc(Br)cc2)n1 | i | 20µM | nt | ? | i | i
CC(C)(C)C(=O)OCOC(=O)C1N2C(=O)CC2S(=O)(=O)C1(C)C (stereo unspecified) | nt | nt | nt | nt | nt | i
COc1ccc(CN(C)S(=O)(=O)c2c(C)noc2C)cc1OC | i | i[12.7 µM] | i | i | i | i
Cn1c(SCC(=O)NC(c2ccccc2)c2ccccc2)nnc1-c1cccs1 | nt | i[12.7 µM] | i | 50µM | i | i
Nc1nnc2cc(F)ccc2n1 | nt | nt | nt | nt | nt | i
O=S(=O)(c1ccc(Br)cc1)c1nc(-c2ccco2)oc1NCC1CCCO1 (stereo unspecified) | i | 35.5µM | ? | i | i | i
CCOC(=O)N1CCN(C(=O)CCCCCn2c(=S)[nH]c3ccsc3c2=O)CC1 | nt | 18µM | i | 79µM | i | i
COc1ccc(OCCNC(=S)Nc2cccc3ccccc23)cc1 | i | i | ? | ? | i | i
